Compound activity deposited in PubChem BioAssay by National Center for Advancing Translational Sciences (NCATS).
Compounds with a hit are over-represented: about 14% of the library has one in this group of screens.
Cycloheximide cs: counter-screen for Shiga toxin inhibitors: cycloheximide protein synthesis inhibition; max response, %; 300,000 compounds, 12% hits; AID 2314; cell reporter, cycloheximide protein synthesis inhibition counterscreen; in the data active = max response mostly above about 13%, no sharp cut-off; inactive = mostly below about 14%; note: read at 38.3 µM for the half of the compounds with a filed dose
NS1 function inh: blocks influenza NS1 protein function | 270,000 compounds, 0.4% hits | Potency, µM (titrated, usually from 46.1 µM); calls by dose curve; note: actives are rising curves; nearly all actives have a fitted effect of over 50% in size
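Read-out: OD600 growth recovery of NS1-expressing budding yeast. Cells grown overnight at 30C in -URA glucose medium, washed, resuspended and diluted 1:100 in 2% galactose assay medium, pH 6.0. Same strain lacking NS1 served as positive control.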
LmPK inh: LmPK (Leishmania mexicana) enzyme inhibition; Q27686; purified LmPK, Kinase-Glo ATP luminescence, 1 h; Potency, µM (doses to about 57.5 µM), most hits filed as inhibitors; 290,000 compounds, 0.37% hits; AID 1721
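Purified LmPK (0.1 nM) with 0.5 mM PEP and 0.1 mM ADP in imidazole buffer pH 7.2 with MgCl2/KCl, 1 h at room temperature. ATP formed was read by luciferase luminescence and normalized to no-enzyme and uninhibited controls.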
Giardia FBPA inh: blocks Giardia fructose-bisphosphate aldolase activity. A8B2U2. purified Giardia FBPA. Potency, µM (series often up to 59.6 µM), usual class: inhibitors. 290,000 compounds, 0.71% hits. AID 2451; note: nearly all actives have a fitted effect of over 55% in size
Target sequence (A8B2U2 whole entry, looked up): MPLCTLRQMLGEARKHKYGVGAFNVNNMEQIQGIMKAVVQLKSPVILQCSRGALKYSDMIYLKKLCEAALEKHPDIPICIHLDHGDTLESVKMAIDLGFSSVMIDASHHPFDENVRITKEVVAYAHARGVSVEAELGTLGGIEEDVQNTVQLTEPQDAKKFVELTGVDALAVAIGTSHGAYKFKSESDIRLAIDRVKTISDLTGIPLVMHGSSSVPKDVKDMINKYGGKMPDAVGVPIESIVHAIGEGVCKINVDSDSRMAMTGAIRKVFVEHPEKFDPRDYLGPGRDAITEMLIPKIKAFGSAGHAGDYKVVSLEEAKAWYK
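40 nM FBPA preincubated 10 min at RT with compound (up to 57.5 uM final), then substrate plus GAPDH/TPI/NAD/arsenate coupling and diaphorase/resazurin added. Fluorescence read after 20 min at RT, 525/598 nm.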
Shiga inhibitor: inhibitors of Shiga toxin in Vero cells. AID 2315. Vero cells, Shiga toxin protein synthesis inhibition reporter. inhibition, % at 38.7 µM. 290,000 compounds, 9.2% hits; in the data active = inhibition mostly above about 28%, no sharp cut-off; inactive = mostly below about 43%
Numbers stand for hits; i = inactive; ? = inconclusive; nt = not tested or not shown; [ ] = dose if it differs, or a comment. Unless noted, calls come from the whole dose curve; as a rule, active = well fitted curve in the direction sought with a large enough effect; inconclusive = small, poorly fitted or top-dose-only effect, or another doubt; inactive = no such curve, though single readings can be large; an effect the other way counts as inactive or inconclusive.

SMILES	Cycloheximide cs	NS1 function inh	LmPK inh	Giardia FBPA inh	Shiga inhibitor
CCN(CC)CCNC(=O)c1ccc2c(c1NCCO)C(=O)c1ccccc1C2=O	i	i	i	?	40
O=C(O)CCc1ncc(C(F)(F)F)cc1Cl	i	i	i	i	i
CCc1nnc(NC(=O)c2ccc3ncsc3c2)s1	18	i	i	i	47
O=C(NCC1CCCCC1)c1cc(Br)ccc1Cl	i	i	i	i	i
O=C(CN1CCN(S(=O)(=O)c2ccccc2F)CC1)Nc1ccccc1C(=O)c1ccccc1	i	nt	i	i	i
COc1ccc(CNc2ncnc3ccc(-c4cccc(NS(C)(=O)=O)c4)cc23)c(OC)c1	nt	nt	nt	i	nt
CN1/C(=C\C(=O)c2cccc([N+](=O)[O-])c2)Sc2ccccc21	38	i	i	i	97
CC1CN2C(CCC(C)C2c2ccc(Br)cc2)C(=O)O1 (stereo not drawn)	nt	nt	nt	i[12.9 µM]	nt
CCC(C)(C)C1CCC2(CC1)NC(=O)N(CC(=O)N(C)CC(=O)Nc1ccccc1C(F)(F)F)C2=O (stereo not drawn)	58	i	i	nt	53
CC(C)c1ccccc1NC(=O)c1cnccn1	i	i	i	i	i
O=C1CCC/C(=N/NC(=O)c2sc3ccccc3c2Cl)C1	18	i	i	i	i
CCC(=O)c1ccc(OCc2ccc(C(=O)OC)o2)c(OC)c1	28	i	i	i	i
CNC(=S)N=Nc1c(O)[nH]c2ccccc12	i	i	i	i	17
CCN(c1ccccc1)S(=O)(=O)c1cc(C(=O)Nc2ccc(Br)cc2)ccc1F	14.0	i	i	i	64.9
CCOc1cccc2cc(-c3csc(NC(=O)CCC(=O)NCCN4CCCCC4C)n3)c(=O)oc12 (stereo not drawn)	40	nt	i	i	i
COc1ccc(NC(=O)c2oc3ccccc3c2NC(=O)C(C)(C)C)cc1	i	i	i	nt	i
CCOC(=O)c1c(C)[nH]c(C(=O)N2CCC(C(=O)OCC)CC2)c1C	i	i	i	nt	i
C/C(Cn1nnc([N+](=O)[O-])n1)=N\NC(=O)c1cccc(Cl)c1	20.2	i	i	?	43.6
O=C(CCS(=O)(=O)c1cccs1)NC1CCCCCC1	31	i	i	i	115
COCCN(C(=O)C(C)C)c1nnc(-c2ccc(C)cc2)s1	i	i	i	nt	83.2
Cc1nnc(SCc2nnc(-c3cccs3)o2)n1C	i	i	i	i	i
Cc1c(-c2nc(N)nc(Nc3ccccc3)n2)oc2ccccc12	39	i	i	i	77
Brc1ccc(-c2nnc(SCCC3OCCCO3)o2)cc1	42	i	i	i	59
CC1=NC(=O)C(N=Nc2ccccc2)N1c1ccccc1 (stereo not drawn)	28.6	i	i	i	51.9
O=C(CCl)Nc1cccc(Oc2ccccc2)c1	i	nt	i	i	i
SMILES	Cycloheximide cs	NS1 function inh	LmPK inh	Giardia FBPA inh	Shiga inhibitor
O=C(O)c1ccc2c(=O)n3c(nc2c1)/C(=C/c1cccc(Cl)c1Cl)CC3	i	i	i	i	i
Cn1nnnc1NCc1ccccc1F	i	i	i	i	nt
COc1ccc2nc(N/C(N)=N/C(=S)Nc3ccc(C)c(C)c3)nc(C)c2c1	i	?	i	i	i
CN(Cc1ccccc1)C(=O)CN1C(=O)c2ccccc2C1=O	i	i	i	i	nt
CC(NC(=O)Cn1cc2c(n1)CCCCC2)c1ccccc1 (stereo not drawn)	i	i	i	i	i
OC1OC[C@@H](O)[C@@H](O)[C@@H]1O (stereo partly drawn)	i	nt	nt	i	i
O=C(NC1CCSc2ccccc21)c1c(F)cccc1Cl (stereo not drawn)	i	i	i	nt	i
O=C(O)CNC(=O)/C(=C\c1ccc2c(c1)OCO2)NC(=O)c1ccc(Br)cc1	i	nt	i	i	i
CC(=O)CC(C)(C)Nc1nc2ccc([N+](=O)[O-])cc2o1	i	i	i	i	i
CC1=CC(=C2C(=O)c3ccccc3C2=O)C=C(C)N1C	26	i	i	i	i
O=C(COc1ccc2ccccc2c1Br)Nc1cccnc1	37	i	i	nt	138
Cc1cccc(N2CN(Cc3cccnc3)CNC2=S)c1C	15	i	i	i	i
O=C(C[n+]1cccc2ccccc21)c1ccccc1	i	i	i	i	i
O=C(COc1cccc([N+](=O)[O-])c1)NN1C(=O)c2ccccc2C1=O	i	i	i	i	i
COCCN1C(=O)c2cc(C(=O)Nc3ccc(C)c(F)c3)ccc2C1Nc1ccc(C)c(F)c1 (stereo not drawn)	32.2	i	i	i	94.1
O=[N+]([O-])c1cc(/C=N/OCc2c(Cl)cccc2Cl)ccc1N1CCOCC1	19	i	i	i	i
O=C(COc1ccccc1)Nc1ccccc1F	33	i	i	i	nt
Cc1ccc(NC(=O)c2ccn(C)n2)c(Br)c1	81	i	i	i	163
CC(C)(C)N1C(=O)[C@H]2[C@H]3[C@H](O)[C@H](O)C/C(=N/OCc4ccccc4)[C@H]3CC[C@@H]2C1=O	nt	nt	nt	i[12.9 µM]	nt
Cc1cc(N/N=C/c2ccncc2)nc2ccccc12	i	i	i	i	49
COCCN(C(=O)c1ccccc1F)c1nnc(-c2ccc(OC)cc2)s1	32.1	i	i	i	45.9
COC(=O)c1ccccc1C(=O)N1CCCC(CCC(=O)NCc2ccc(F)c(F)c2)C1 (stereo not drawn)	41	i	i	i	93
N#Cc1ccccc1COC(=O)CCCC1=NS(=O)(=O)c2ccccc2N1	i	i	i	nt	i
C[C@@H](CO)NC(=O)c1ccc2c3n(nc2c1)-c1ccc(Cl)cc1CO3	32.9	i	i	i	54.8
COc1ccc(/C=C/C(=O)NC(=S)N2CCN(c3ccccc3OC)CC2)cc1	20	i	i	i	i
SMILES	Cycloheximide cs	NS1 function inh	LmPK inh	Giardia FBPA inh	Shiga inhibitor
O=c1c(-c2ccc(Cl)cc2)nc2cnc(N3CCOCC3)nc2n1C[C@H]1CCCO1	nt	nt	nt	i	nt
CC1Sc2ccc(S(=O)(=O)CCC(=O)N3CCN(c4cccc(Cl)c4)CC3)cc2NC1=O (stereo not drawn)	i	i	i	nt	i
CNc1c([N+](=O)[O-])cnn1-c1ccccc1Cl	15.3	i	i	i	i
CC(C)(C)c1ccc(C2CC2C(=O)N/N=C\c2ccc[nH]2)cc1 (stereo not drawn)	12	i	i	i	i
O=C(Nc1ccnn1C1CCN(C(=O)c2ccc(F)c(Cl)c2)CC1)C1CC1	i	i	i	nt	i
O=C(c1cc2ccccc2o1)N1CCCC1	i	i	i	i	i
CCN1CCN(C(=O)COCc2cc(-c3ccc4c(c3)OCO4)on2)CC1	22	i	i	nt	i
